Experimental findings from PubChem BioAssay are described below.

SMILES strings stand for the structures. Activity calls are given as the source filed them.

Test [1] can be described thus: compounds binding Alexa647 anti-His antibody – biochemical, small-molecule microarray, 635 nm fluorescence, artefact control for SMM control protein annotation, primary screen (AID 1128).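 Also: score merges feature fluorescence with signal-to-noise for each printed compound spot.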 As to conditions: higher = more signal.
Test [2] has as its system Human papillomavirus type 1a E7 protein (residues 1-88). Nature of the test: HPV1a E7 small-molecule binders, primary screen, biochemical, small-molecule microarray, residues 1-88, 635 nm (AID 1129). Particulars: small-molecule microarray binding, fluorescence 635 nm; higher = more signal.
In test [3] the target is Focal adhesion kinase 1 (Homo sapiens) (UniProt Q05397). Nature of the test: PTK2 protein binding on printed compound slides – biochemical, small-molecule microarray, 635/667 nm fluorescence, BSA, DTT, primary screen (AID 1130).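 Also: composite of spot emission at 667 nm and signal to noise over triplicate slides.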 As to conditions: 635 nm fluorescence, higher = more signal.
Test [4] has as its system Fibrinogen (Alexa647-labelled). Description: Alexa647-fibrinogen binding to printed small molecules – biochemical, small-molecule microarray, 635/667 nm fluorescence, artefact control for SMM control-protein annotation, profiling panel (AID 1131).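 Also: z-score merges 667 nm fluorescence with per-spot signal-to-noise over triplicate slides.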 Particulars: fibrinogen-A647 binding fluorescence, higher = more signal.
The target of test [5] is Follistatin (Homo sapiens) (UniProt P19883). Description: FST protein binding to printed compounds – biochemical, small-molecule microarray, 635/667 nm fluorescence, primary screen (AID 1132). Particulars: 635 nm fluorescence, higher = more signal.
Test [6] concerns the target Fibroblast growth factor 2 (Homo sapiens) (UniProt P09038). Description: basic fibroblast growth factor binding to printed compounds – biochemical, small-molecule microarray, 635/667 nm fluorescence, primary screen (AID 1133). Particulars: FGF2, fluorescence 635/667, higher = more signal.
Test [7] in a line: JC-1 mitochondrial potential readout, lung cancer cells – cell-based, A549, JC-1 fluorescence, basal, 24 h, 100 nL, profiling panel (AID 1138).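 Also: A549 lung adenocarcinoma cells under basal conditions with no added stimulus; test concentration not given here.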 As to conditions: higher = more signal.
The subject of another test is Lefty1. Nature of the test: Lefty1 protein binding to printed compounds – biochemical, small-molecule microarray, 635/667 nm fluorescence, primary screen (AID 1139). As to conditions: fluorescence 635/667, higher = more signal.
The test system of test [8] is wheat germ agglutinin (Triticum aestivum), Alexa647-labelled. Description: Alexa647-WGA lectin binding to printed small molecules – biochemical, small-molecule microarray, 635/667 nm fluorescence, artefact control for SMM control-protein annotation, profiling panel (AID 1140).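 Also: score merges 667 nm feature emission with signal to noise over triplicate slides.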 As to conditions: WGA-A647 binding, 635 nm fluorescence, higher = more signal.
Test [9] has as its target Luciferin 4-monooxygenase (Photinus pyralis) (UniProt P08659). Description: inhibition of purified Photinus pyralis luciferase – biochemical, luminescence, purified enzyme, 2006 set, primary screen (AID 1141).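 Also: cell-free assay with purified firefly luciferase at 100 ng per well in PBS; test concentration not given here.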 As to conditions: purified firefly luciferase, SteadyGlo luminescence, 30 min; higher = more signal, called active from +8 up or from −8 down.

Luciferin 4-monooxygenase (Photinus pyralis), sequence (P08659 whole entry, looked up): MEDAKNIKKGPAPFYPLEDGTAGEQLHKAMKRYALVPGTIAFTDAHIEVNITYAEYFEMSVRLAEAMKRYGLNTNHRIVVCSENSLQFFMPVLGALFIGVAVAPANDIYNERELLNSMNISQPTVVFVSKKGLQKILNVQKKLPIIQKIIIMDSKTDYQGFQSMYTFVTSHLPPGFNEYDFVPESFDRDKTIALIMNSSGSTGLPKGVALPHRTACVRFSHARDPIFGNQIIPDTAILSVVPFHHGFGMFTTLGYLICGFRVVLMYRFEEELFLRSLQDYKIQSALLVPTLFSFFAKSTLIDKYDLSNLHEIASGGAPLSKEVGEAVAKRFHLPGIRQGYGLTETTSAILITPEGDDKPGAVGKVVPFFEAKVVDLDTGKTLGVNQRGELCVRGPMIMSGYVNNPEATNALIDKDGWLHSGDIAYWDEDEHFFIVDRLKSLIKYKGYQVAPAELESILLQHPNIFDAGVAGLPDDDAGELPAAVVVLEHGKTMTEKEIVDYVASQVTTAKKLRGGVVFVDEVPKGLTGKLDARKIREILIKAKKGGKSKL
Fibroblast growth factor 2 (Homo sapiens), sequence (P09038 whole entry, looked up): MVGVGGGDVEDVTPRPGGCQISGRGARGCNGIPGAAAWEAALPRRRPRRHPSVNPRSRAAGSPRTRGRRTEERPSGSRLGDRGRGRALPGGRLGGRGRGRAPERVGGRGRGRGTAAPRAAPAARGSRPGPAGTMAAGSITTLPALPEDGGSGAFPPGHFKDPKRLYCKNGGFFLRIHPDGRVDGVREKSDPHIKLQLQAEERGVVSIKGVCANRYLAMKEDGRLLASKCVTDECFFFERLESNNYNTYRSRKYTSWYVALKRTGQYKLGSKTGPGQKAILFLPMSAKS
Follistatin (Homo sapiens), sequence (P19883 whole entry, looked up): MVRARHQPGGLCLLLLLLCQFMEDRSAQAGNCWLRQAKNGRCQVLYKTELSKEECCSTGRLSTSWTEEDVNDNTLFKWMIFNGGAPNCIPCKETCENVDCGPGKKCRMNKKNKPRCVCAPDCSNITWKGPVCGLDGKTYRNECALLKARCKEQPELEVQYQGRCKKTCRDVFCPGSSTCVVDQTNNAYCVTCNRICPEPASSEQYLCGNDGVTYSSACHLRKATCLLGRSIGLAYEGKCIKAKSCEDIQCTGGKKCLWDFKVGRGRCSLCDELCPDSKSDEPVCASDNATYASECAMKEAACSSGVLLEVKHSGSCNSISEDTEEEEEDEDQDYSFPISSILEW
Focal adhesion kinase 1 (Homo sapiens), sequence (Q05397 whole entry, looked up): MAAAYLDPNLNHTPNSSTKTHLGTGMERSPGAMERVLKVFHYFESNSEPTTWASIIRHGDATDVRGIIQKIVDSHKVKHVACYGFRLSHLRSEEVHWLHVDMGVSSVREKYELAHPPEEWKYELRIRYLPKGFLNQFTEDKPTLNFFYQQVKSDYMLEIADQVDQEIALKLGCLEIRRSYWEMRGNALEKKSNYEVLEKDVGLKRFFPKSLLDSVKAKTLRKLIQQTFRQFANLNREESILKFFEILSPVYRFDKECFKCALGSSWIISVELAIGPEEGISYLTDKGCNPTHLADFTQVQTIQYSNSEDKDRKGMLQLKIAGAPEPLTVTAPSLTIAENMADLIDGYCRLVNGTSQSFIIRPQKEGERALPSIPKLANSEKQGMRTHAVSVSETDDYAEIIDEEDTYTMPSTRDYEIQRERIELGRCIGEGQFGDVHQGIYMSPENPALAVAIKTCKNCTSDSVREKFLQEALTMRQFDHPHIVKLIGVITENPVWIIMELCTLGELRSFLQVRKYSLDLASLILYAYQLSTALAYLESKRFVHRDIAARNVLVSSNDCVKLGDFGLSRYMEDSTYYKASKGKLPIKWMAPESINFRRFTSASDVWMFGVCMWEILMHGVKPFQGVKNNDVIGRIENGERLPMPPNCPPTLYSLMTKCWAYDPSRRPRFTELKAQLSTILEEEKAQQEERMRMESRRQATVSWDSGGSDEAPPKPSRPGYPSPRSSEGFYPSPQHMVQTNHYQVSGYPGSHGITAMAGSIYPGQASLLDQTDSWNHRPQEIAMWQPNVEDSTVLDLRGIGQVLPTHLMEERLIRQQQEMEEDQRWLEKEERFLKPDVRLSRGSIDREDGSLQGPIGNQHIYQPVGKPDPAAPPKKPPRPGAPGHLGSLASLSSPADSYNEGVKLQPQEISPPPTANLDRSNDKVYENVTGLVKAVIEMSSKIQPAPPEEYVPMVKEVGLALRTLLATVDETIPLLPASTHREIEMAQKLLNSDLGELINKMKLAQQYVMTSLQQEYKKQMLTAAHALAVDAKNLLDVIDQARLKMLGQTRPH

As to `CCN(CC)c1ccc(N2CC=CC34O[C@@H]5C=CCOC(=O)[C@@H]5[C@H]3C(=O)N(CCO)[C@@H]4C2=O)cc1` (stereo not given in full), the composite z-score in [1] is -0.305; in test [2], -0.508; in test [3], -0.856; in [4] it was -0.602; in test [5], -0.721; in test [6] it was -1.44. Besides, the composite z-score in the test with Lefty1 is -1.35; in test [8] it was -1.38. Further, the z-score in [7] is 1.41; in test [9], -1.47 (inactive).
As to `CCCC[C@H]1OB(O)C[C@H]2C1=C(COC)C[C@H]1C(=O)C=CC(=O)[C@H]12`, the composite z-score was 0.51 in test [1]; 0.215 in [2]; -0.0157 in test [3]; 0.287 in [4]; 0.865 in test [5]; 0.32 in [6]. In addition, the composite z-score came out at 0.96 in the test with Lefty1 and 0.106 in test [8]. Also, the z-score in test [7] was 0.777; in [9] it was -3.03 (inactive).
Consider `CCCCC(=C=CC[C@H](O)c1ccc(OCCO)cc1)C[C@H](O)c1ccccn1`, for which the composite z-score in [1] was found to be 1.67; in test [2], 1.13; in test [3], 0.26; in test [4] it was 0.963; in [5], 1.27; in test [6], 1.54. Also, the composite z-score was 0.885 in the test with Lefty1 and 0.266 in [8]. Further, the results for the z-score in test [7] and in test [9] were 1.27 and -2.27 (inactive), respectively.
Consider `COCC(=C=CC[C@@H](O)c1cccc(OCCO)c1)C[C@@H](O)COCc1ccccc1`, for which the composite z-score in test [1] is 0.934; in [2] it was 1.09; in [3], 0.112; in [4] it was -0.272; in [5], 0.941; in test [6], -0.237. Also, the composite z-score is -0.058 with Lefty1 and 1.34 in test [8]. In addition, the results for the z-score in test [7] and in [9] were 0.806 and -2.33 (inactive), respectively.
As to `C=CC[C@@]1(C(=O)O)N=C(c2ccc(OCCCO)cc2)O[C@@H]1c1ccccc1CN=[N+]=[N-]`, the composite z-score worked out at 0.706 in test [1]; 0.86 in test [2]; 0.518 in test [3]; 0.68 in test [4]; 0.939 in test [5]; 0.381 in test [6]. The values for the composite z-score (in the test on Lefty1; in test [8]) were 0.588 and 1.24, respectively. Moreover, the figures for the z-score in test [7] and in test [9] were -0.472 and -0.926 (inactive), respectively.
As to `COCCOC(=O)N1C(=O)[C@@]2(c3ccccc31)[C@H](C(N)=O)[C@H]1C(=O)O[C@H](c3ccccc3)[C@H](c3ccccc3)N1[C@@H]2c1ccc(OCCO)cc1`, the composite z-score in test [1] is 0.918; in test [2], 1.24; in [3] it was 0.451; in test [4] it was 0.927; in [5] it was 1.11; in [6], 0.807. Further, the composite z-score with Lefty1 was found to be 0.619; in test [8] it was 0.982. Besides, the z-score in test [7] was 0.101; in test [9] it was 0.346 (inactive).
`CCCCCCc1nc(-c2ccc(OC)nc2)cc2c1[Si](C(C)C)(C(C)C)OC2`: the composite z-score in test [1] was -0.102; in [2], -0.493; in test [3], -0.206; in [4], -0.137; in test [5], -0.0974; in test [6] it was -0.206. Besides, the figures for the composite z-score (in the test with Lefty1; in test [8]) were -0.0037 and -0.218, respectively. Also, the values for the z-score in [7] and in test [9] were -1.46 and 0.997 (inactive), respectively.
Take `CN(C)C(=O)[C@]1(Cc2ccccc2)N=C(c2ccc(OCCCO)cc2)O[C@@H]1c1ccccc1`: the composite z-score is 2.94 in test [1]; 1.25 in test [2]; 0.593 in [3]; 1 in test [4]; 0.973 in [5]; -0.263 in test [6]. Moreover, the composite z-score in the test on Lefty1 was -0.222; in test [8], 1.2. Further, the values for the z-score in test [7] and in test [9] were 0.473 and -0.701 (inactive), respectively.
Turning to `CC(C)C[C@@H]1NC(=O)[C@@H]2C[C@H](C(=O)NCCCC[N+](C)(C)C)[C@H](c3ccc(O)cc3)N2C1=O`, the composite z-score was 2.63 in [1]; 0.643 in [2]; -0.133 in test [3]; 0.354 in [4]; 1.42 in test [5]; 1.76 in [6]. In addition, the results for the composite z-score (with Lefty1; in test [8]) were 1.67 and 0.479, respectively. Also, the z-score in test [7] was -0.694; in [9], -0.948 (inactive).
Take `CCCC=C(CCC)[C@@H](NS(=O)(=O)c1ccc(Cl)cc1)c1ccccc1`: the composite z-score in test [1] was 1.12; in [2] it was -0.382; in test [3], 0.884; in [4], 0.522; in test [5] it was -0.883; in test [6], -0.919. For the same compound, the composite z-score was -1.17 in the test with Lefty1 and 0.303 in test [8]. For the same compound, the z-score in [7] is -0.576; in test [9] it was 1.8 (inactive).
Consider `C=CC[C@]1(C(=O)NCc2ccccc2)COC(c2ccc(OCCCO)cc2)=N1`, for which the composite z-score in test [1] was 0.16; in [2] it was -0.0156; in [3], -0.19; in [4], 0.295; in test [5], -0.431; in [6] it was -0.87. Further, the composite z-score in the test on Lefty1 was -0.95; in test [8], 1.02. Further, the z-score was 1.03 in [7] and -0.218 (inactive) in test [9].
`COCCOC(=O)N1C(=O)[C@@]2(c3cc(C#CC4=CCCCC4)ccc31)[C@H](c1ccc(OCCO)cc1)N1[C@H](c3ccccc3)[C@H](c3ccccc3)OC(=O)[C@H]1[C@@H]2C(=O)N1CCCCCCC1`: the composite z-score in [1] is 1.11; in [2], 0.929; in test [3], 0.267; in test [4] it was 0.818; in test [5], 1.41; in test [6] it was 1.42. Moreover, the composite z-score in the test with Lefty1 turned out to be 1.21; in [8], 0.743. The results for the z-score in test [7] and in test [9] were -0.744 and -2.78 (inactive), respectively.
Regarding `CCCC[C@@H](O)C1=C(COC)Cn2c(=O)n(-c3ccccc3)c(=O)n2[C@H]1CO`, the composite z-score in [1] was 0.0209; in test [2], -0.155; in test [3], -0.109; in [4], 0.894; in test [5], -0.266; in test [6], 0.0646. Moreover, the composite z-score with Lefty1 is -0.0726; in [8], 0.858. For the same compound, the z-score in test [7] was -0.239; in test [9], -1.65 (inactive).
As to `COc1ccc([Si](C)(C)[C@H]2[C@H](CC(=O)N3Cc4ccccc4C[C@H]3CO)O[C@@]3(C(=O)N(Cc4cccc(N5C(=O)c6cccc7cccc5c67)c4)c4ccccc43)[C@@H]2C)cc1`, the composite z-score was 0.577 in test [1]; 1.16 in test [2]; 0.463 in test [3]; -0.0297 in test [4]; 1.18 in test [5]; 1.59 in test [6]. Also, the composite z-score turned out to be 1.53 with Lefty1 and 0.108 in [8]. Further, the values for the z-score in [7] and in [9] were 1.03 and -1.53 (inactive), respectively.
Take `COc1ccc(CCNC(=O)[C@@]2(Sc3ccc(C)cc3)CC(=O)N(C(C)C)[C@@H]2c2ccc(CO)cc2)cc1`: the composite z-score in test [1] was 0.8; in [2], -0.594; in [3], -0.13; in test [4], -1.3; in test [5], -0.616; in test [6] it was -1.26. Moreover, the composite z-score is -0.919 with Lefty1 and -0.29 in [8]. Moreover, the z-score in [7] is 0.339; in test [9] it was -0.424 (inactive).
